Test in all cases: yeast three-hybrid, YBZ-1, SC-Leu-His + 0.5 mM 3-AT, 4 days
What all share (details): tags: N-Gal4 AD-HA kept; label: inside an RPR1-promoter hybrid RNA with tandem MS2 sites; ssRNA

The target of test [1] is PUM1 PUF domain R2-AWW (Homo sapiens, UniProt Q14671 828-1176, N899A;Y900W;Q903W). Put shortly: (§1)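 The interaction score is the log change in how often each variant appears, from input to selection. Frequencies came from PCR-amplified, Illumina-sequenced repeat regions of Pumilio-1 PUF domain libraries grown in strain YBZ-1 (LexA–MS2 coat fusion, HIS3 reporter) alongside matching RNA elements. Input plates were SC-Leu and selection plates were SC-Leu-His + 0.5 mM 3-AT, each for four days, and the log2 calculation used a pseudocount of 1 where a variant was absent.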
Sequence of PUM1 PUF domain R2-AWW (Q14671 828-1176 N899A/Y900W/Q903W): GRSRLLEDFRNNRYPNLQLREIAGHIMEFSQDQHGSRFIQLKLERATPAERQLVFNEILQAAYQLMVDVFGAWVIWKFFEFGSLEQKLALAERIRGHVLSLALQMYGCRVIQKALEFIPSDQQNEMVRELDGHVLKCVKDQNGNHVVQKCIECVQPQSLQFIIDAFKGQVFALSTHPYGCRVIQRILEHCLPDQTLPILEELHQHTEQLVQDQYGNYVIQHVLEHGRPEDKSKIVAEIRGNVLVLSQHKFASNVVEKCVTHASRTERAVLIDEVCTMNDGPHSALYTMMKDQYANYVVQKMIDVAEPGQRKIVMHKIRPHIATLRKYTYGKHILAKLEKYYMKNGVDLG

In test [2] the target is PUM1 PUF domain R3-EWG (Homo sapiens, UniProt Q14671 828-1176, C935E;R936W;Q939G). Put shortly:
as §1

Test [3] addresses PUM1 PUF domain R4-SPC (Homo sapiens, UniProt Q14671 828-1176, N971S;H972P;Q975C). Put shortly:
as §1

Test [4] deals with PUM1 PUF domain R4-SPS (Homo sapiens, UniProt Q14671 828-1176, N971S;H972P;Q975S). The gist of the method:
as §1

For test [5], the target named is PUM1 PUF domain R5-KYY (Homo sapiens, UniProt Q14671 828-1176, C1007K;R1008Y;Q1011Y). Put shortly: as §1
Sequence of PUM1 PUF domain R5-KYY (Q14671 828-1176 C1007K/R1008Y/Q1011Y): as the sequence (Q14671 828-1176 N899A/Y900W/Q903W) above, with A72N, W73Y, W76Q, C180K, R181Y, Q184Y counted along it
Test [6] addresses PUM1 PUF domain R3-VWS (Homo sapiens, UniProt Q14671 828-1176, C935V;R936W;Q939S). Put shortly:
as §1

In test [7] the target is PUM1 PUF domain R7-RRF (Homo sapiens, UniProt Q14671 828-1176, S1079R;N1080R;E1083F). Put shortly: as §1
Sequence of PUM1 PUF domain R7-RRF (Q14671 828-1176 S1079R/N1080R/E1083F): as the sequence (Q14671 828-1176 N899A/Y900W/Q903W) above, with A72N, W73Y, W76Q, S252R, N253R, E256F counted along it
Test [8] addresses PUM1 PUF domain R5-FNG (Homo sapiens, UniProt Q14671 828-1176, C1007F;R1008N;Q1011G). The gist of the method: as §1
For test [9], the target named is PUM1 PUF domain R5-GNW (Homo sapiens, UniProt Q14671 828-1176, C1007G;R1008N;Q1011W). The gist of the method: as §1
Sequence of PUM1 PUF domain R5-GNW (Q14671 828-1176 C1007G/R1008N/Q1011W): as the sequence (Q14671 828-1176 N899A/Y900W/Q903W) above, with A72N, W73Y, W76Q, C180G, R181N, Q184W counted along it
Test [10] concerns the target PUM1 PUF domain R2-RKG (Homo sapiens, UniProt Q14671 828-1176, N899R;Y900K;Q903G). Put shortly:
as §1

Data on 11 sequences can be found in PMC8384837, “Expanding the binding specificity for RNA recognition by a PUF domain”.

Sequence of PUM1 PUF domain R3-EWG (Q14671 828-1176 C935E/R936W/Q939G): as the sequence (Q14671 828-1176 N899A/Y900W/Q903W) above, with A72N, W73Y, W76Q, C108E, R109W, Q112G counted along it
Sequence of PUM1 PUF domain R4-SPS (Q14671 828-1176 N971S/H972P/Q975S): as the sequence (Q14671 828-1176 N899A/Y900W/Q903W) above, with A72N, W73Y, W76Q, N144S, H145P, Q148S counted along it
Sequence of PUM1 PUF domain R4-SPC (Q14671 828-1176 N971S/H972P/Q975C): as the sequence (Q14671 828-1176 N899A/Y900W/Q903W) above, with A72N, W73Y, W76Q, N144S, H145P, Q148C counted along it
Sequence of PUM1 PUF domain R3-VWS (Q14671 828-1176 C935V/R936W/Q939S): as the sequence (Q14671 828-1176 N899A/Y900W/Q903W) above, with A72N, W73Y, W76Q, C108V, R109W, Q112S counted along it
Sequence of PUM1 PUF domain R2-RKG (Q14671 828-1176 N899R/Y900K/Q903G): as the sequence (Q14671 828-1176 N899A/Y900W/Q903W) above, with A72R, W73K, W76G counted along it
Sequence of PUM1 PUF domain R5-FNG (Q14671 828-1176 C1007F/R1008N/Q1011G): as the sequence (Q14671 828-1176 N899A/Y900W/Q903W) above, with A72N, W73Y, W76Q, C180F, R181N, Q184G counted along it

“GGCUAGAACUAGUGGAUCCCCCGGCGCCCGGCGGCUCGAGCCCGGGUAAGUGUAAAAAGUCUGCAUGCCGCCGGGCGCCAUGCCUGCAGGUCGACUCUAGAAAACAUG”: the binding signal in test [1] is 7.76 log2 enrichment (interaction score).
Turning to “GGCUAGAACUAGUGGAUCCCCCGGCGCCCGGCGGCUCGAGCCCGGGUAAGUGUAAGUAGUCUGCAUGCCGCCGGGCGCCAUGCCUGCAGGUCGACUCUAGAAAACAUG”, the binding signal in test [2] was 4.81 log2 enrichment (interaction score).
“GGCUAGAACUAGUGGAUCCCCCGGCGCCCGGCGGCUCGAGCCCGGGUAAGUGUAUAUAGUCUGCAUGCCGCCGGGCGCCAUGCCUGCAGGUCGACUCUAGAAAACAUG”: the binding signal in test [3] is 2.92 log2 enrichment (interaction score); in [4], 2.82 log2 enrichment (interaction score).
With “GGCUAGAACUAGUGGAUCCCCCGGCGCCCGGCGGCUCGAGCCCGGGUAAGUGUCAAUAGUCUGCAUGCCGCCGGGCGCCAUGCCUGCAGGUCGACUCUAGAAAACAUG”, the binding signal in test [5] is 3.07 log2 enrichment (interaction score).
With “GGCUAGAACUAGUGGAUCCCCCGGCGCCCGGCGGCUCGAGCCCGGGUAAGUGUAAUUAGUCUGCAUGCCGCCGGGCGCCAUGCCUGCAGGUCGACUCUAGAAAACAUG”, the binding signal in test [2] is 3.95 log2 enrichment (interaction score).
With “GGCUAGAACUAGUGGAUCCCCCGGCGCCCGGCGGCUCGAGCCCGGGUAAGUGUAAAUAGUCUGCAUGCCGCCGGGCGCCAUGCCUGCAGGUCGACUCUAGAAAACAUG”, the binding signal in [6] is 2.46 log2 enrichment (interaction score); in test [2], 3.61 log2 enrichment (interaction score); in [3], 3.42 log2 enrichment (interaction score); in test [4] it was 3.74 log2 enrichment (interaction score); in test [5], 1.63 log2 enrichment (interaction score).
Regarding “GGCUAGAACUAGUGGAUCCCCCGGCGCCCGGCGGCUCGAGCCCGGGUAAGUCUAAAUAGUCUGCAUGCCGCCGGGCGCCAUGCCUGCAGGUCGACUCUAGAAAACAUG”, the binding signal in test [7] was 3.82 log2 enrichment (interaction score).
As to “GGCUAGAACUAGUGGAUCCCCCGGCGCCCGGCGGCUCGAGCCCGGGUAAGUGUUAAUAGUCUGCAUGCCGCCGGGCGCCAUGCCUGCAGGUCGACUCUAGAAAACAUG”, the binding signal in test [8] was 3.1 log2 enrichment (interaction score); in test [9], 3.72 log2 enrichment (interaction score); in test [5], 2.56 log2 enrichment (interaction score).
On to “GGCUAGAACUAGUGGAUCCCCCGGCGCCCGGCGGCUCGAGCCCGGGUAAGUGUAAAGAGUCUGCAUGCCGCCGGGCGCCAUGCCUGCAGGUCGACUCUAGAAAACAUG”, for which the values for the binding signal in test [10] and in test [1] were 4.62 log2 enrichment (interaction score) and 0.42 log2 enrichment (interaction score), respectively.
Turning to “GGCUAGAACUAGUGGAUCCCCCGGCGCCCGGCGGCUCGAGCCCGGGUAAGUGUACAUAGUCUGCAUGCCGCCGGGCGCCAUGCCUGCAGGUCGACUCUAGAAAACAUG”, the binding signal in test [4] is 1.66 log2 enrichment (interaction score).
With “GGCUAGAACUAGUGGAUCCCCCGGCGCCCGGCGGCUCGAGCCCGGGUAAGUUUAAAUAGUCUGCAUGCCGCCGGGCGCCAUGCCUGCAGGUCGACUCUAGAAAACAUG”, the binding signal in [7] was 4.42 log2 enrichment (interaction score).
